CYP2C9 activ – human CYP2C9 activators, primary screen, biochemical, luminescence. recombinant CYP2C9, luciferin-H conversion; active compounds read high; factor 1 = untreated enzyme, 0 = blocked. Cytochrome P450 2C9 (Homo sapiens), P11712. activation factor at 5 µM. hit rate 1.4% among 96,000;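 active means activation factor of 2 or more for CYP2C9 at a 5 µM dose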;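 further: 0 = sulfaphenazole-blocked wells and 1 = vehicle-only wells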
Target sequence (P11712 whole entry, looked up): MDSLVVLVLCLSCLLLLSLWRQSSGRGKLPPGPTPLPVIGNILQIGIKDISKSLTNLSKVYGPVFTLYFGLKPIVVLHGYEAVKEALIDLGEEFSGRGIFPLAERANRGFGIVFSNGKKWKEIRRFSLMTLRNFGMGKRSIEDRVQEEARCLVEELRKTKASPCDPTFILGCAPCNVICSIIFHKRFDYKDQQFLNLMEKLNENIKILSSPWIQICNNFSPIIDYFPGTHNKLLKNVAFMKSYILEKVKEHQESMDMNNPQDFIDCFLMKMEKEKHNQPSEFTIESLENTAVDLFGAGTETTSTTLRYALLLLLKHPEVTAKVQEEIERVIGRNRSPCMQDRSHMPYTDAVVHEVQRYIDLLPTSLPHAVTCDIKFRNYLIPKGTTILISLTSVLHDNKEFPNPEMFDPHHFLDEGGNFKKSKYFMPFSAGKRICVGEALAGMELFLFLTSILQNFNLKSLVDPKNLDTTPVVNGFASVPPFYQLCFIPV
CYP2C9 inhib – blockers of cytochrome P450 2C9 activity – biochemical, luminescence, ADME assay, primary screen | P11712 | CYP2C9 Supersomes, luciferin-H conversion | inhibition, % at 5 µM | hit rate 20% among 96,000 | AID 777, 2007;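 active means blocking of liver enzyme CYP2C9 beyond about 50% at 5 µM, limit read from the data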
CYP2C19 activ – human CYP2C19 activators, primary screen, biochemical, luminescence. activation factor at 5 µM. 96,000 tested, under 10 active. Cytochrome P450 2C19 (Homo sapiens), P33261. recombinant CYP2C19, luciferin-H EGE luminescence; active compounds read high; 0 = fully inhibited enzyme, 1 = untreated enzyme;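 active means activation factor of at least 2 at 5 µM in the primary screen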;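 further: 0 = wells with 2.5 mM tranylcypromine and 1 = vehicle-only wells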
PostGolgi yeast – phenotypic screen on post-Golgi transport, primary screen; hit rate 0.9% among 98,000; inhibition, % at 10 µM; AID 739, 2007; post-Golgi transport phenotypic cell assay;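 further: yeast cells grown in 1536-well plates; yeast grown about 18 h at 30C before absorbance read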
PostGolgi ctrl – growth inhibition of yeast control strain, primary screen, counter-screen for post-Golgi transport modulator project. efflux-deficient yeast background strain, growth absorbance A615, 16 h. inhibition, % at 10 µM. hit rate 5% among 98,000
CYP2C19 inhib – blockers of cytochrome P450 2C19 activity – biochemical, luminescence, ADME assay, primary screen; CYP2C19 Supersomes, luciferin-H EGE luminescence, 30 min; AID 778, 2007; hit rate 21% among 96,000; inhibition, % at 5 µM;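 active means CYP2C19 inhibition above a set limit at 5 µM in the primary screen, cut at about 50% in these data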;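 further: plate controls were negative control wells for no effect and 2.5 mM tranylcypromine positive control for full effect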
* = called active by the depositor; . = not tested or not shown. This is a sample that favours compounds with a hit; in the whole collection about 32% have one here. Unless noted, no stated cut-off is given here; in the data, active means inhibition above about 30%; inactive means the rest.

SMILES	CYP2C9 activ	CYP2C9 inhib	CYP2C19 activ	PostGolgi yeast	PostGolgi ctrl	CYP2C19 inhib
CC(C)(C)n1ncc2c(=O)n(CC(=O)N3CCCc4ccccc43)cnc21	0.9	10	0.7	-9	10	28
Cc1ccc(C2(C)NC(=O)N(Cc3c(C)noc3C)C2=O)cc1 (stereo not given)	0.9	12	0.5	20	11	53*
CCc1cccc(OCC(=O)Nc2ccc(S(=O)(=O)Nc3onc(C)c3C)cc2)c1	0.2	80*	0.9	3	12	7
CSCCC(NC(N)=O)C(=O)NCc1ccc(Cl)cc1 (stereo not given)	1	3	0.7	9	-12	27
C=CCSc1nnc2c(n1)OC=Nc1ccccc1-2	0.8	20	0.5	0	-1	49
Cc1ccc(OCC(=O)NNC(=O)c2cc3ccccc3o2)cc1C	1.1	-13	1	8	4	1
Cc1cc(-c2cccc([N+](=O)[O-])c2)nc2ccc3ccccc3c12	1.1	-11	1.1	11	5	-9
COc1cccc(C(=O)CSc2nnc(CNS(=O)(=O)c3ccc(C)cc3)n2C)c1	1	2	1	-32	5	-2
N#Cc1nc(-c2ccc(F)cc2)oc1N1CCCC1	1.3	-33	0.8	1	8	15
COc1ccc(Cl)cc1NC(=O)CCN1CCN(C)CC1	1.1	-6	1.1	11	3	-6
COc1ccc(N(C)C(=O)c2cnc(N3CCN(c4ncccn4)CC3)c3ccccc23)cc1	0.3	69*	0.2	-7	8	79*
CC(C)c1nc(NCCN2CCOCC2)c(C#N)c2c1COC(C)(C)C2	0.5	45	0.9	13	60*	15
CN(C)/C=N/c1ncc(C(=O)c2ccc3ccccc3c2)s1	2.3*	-128	0.5	2	17	53*
Cc1cc(NC(=O)C(C)C)ncc1NC(=O)c1cccc(F)c1	0.8	18	0.9	2	12	11
Cc1ccc(C(C)C)c(OCc2ccc(-c3nnco3)cc2)c1	0.6	40	0.1	-7	-2	86*
c1ccc(-c2nnc(SCc3cn4ccsc4n3)o2)cc1	1	-3	0.3	3	10	69*
Cc1ccc(CCN2CC(C(=O)NCCCN3CCN(C)CC3)CC2=O)cc1 (stereo not given)	0.9	7	1	0	-3	1
COc1ccccc1-c1cc(C(F)(F)F)nc(S(C)(=O)=O)n1	1.1	-9	1.1	46*	86*	-11
O=C1C2C3C=CC(C3)C2C(=O)N1c1ncn[nH]1 (stereo not given)	1	-3	1.1	9	35*	-7
Cc1nc2cc(S(=O)(=O)N(C)C)ccc2n1-c1ccccc1	0.7	25	0.2	.	.	81*
Cc1noc(NS(=O)(=O)c2ccc(NC(=O)COc3ccc(Cl)cc3Cl)cc2)c1C	0.3	71*	1.1	8	-4	-10
CCOC(=O)C1=C(C)NC(C)=C(C(=O)OCC)C1c1cc(N)ccc1OC(F)F	0.4	57*	0.5	-3	16	49
COc1ccc(C2C(C#N)=C(N)OC3=C2C(=O)CC(C)(C)C3)c(OC)c1OC (stereo not given)	0.3	71*	0.6	-15	7	40
CC1CCN(c2c(NCc3ccc(C(=O)N4CCc5ccccc54)cc3)c(=O)c2=O)CC1	1	0	1	0	25	1
Nc1c(C(=O)N2CCOCC2)sc(=S)n1-c1ccccc1	1	5	1	-6	-2	2
O=S(=O)(Nc1cccc(CCc2ccccn2)c1)c1ccc2ccccc2c1	0.7	27	0	6	32*	99*
COc1ccc(C2CCCN2C(=O)c2cccs2)cc1 (stereo not given)	0.7	27	0.7	-5	4	33
O=C(c1ccco1)N1C(=O)c2cccc3cccc1c23	3.8*	-276	0.9	-7	15	14
CCC(C)NC(=O)CSc1nc2ccsc2c(=O)n1NC(=O)c1ccccc1 (stereo not given)	0.6	44	1	-3	0	-5
Cn1c(=O)c2[nH]c(N3CCOCC3)nc2n(-c2ccccc2)c1=O	1	0	1	-1	-6	2

From PubChem
